Shown is part of a subset that was picked to be rich in hits.
Giardia FBPA inh: qHTS Assay for Inhibitors of Fructose-1,6-bisphosphate Aldolase from Giardia Lamblia; A8B2U2; purified Giardia FBPA; Potency, µM (titrated, usually from 59.6 µM), most hits filed as inhibitors; 0.71% of 290,000 active; also: nearly all actives have a fitted effect of over 55% in size
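Giardia FBPA (40 nM reagent) was preincubated 10 min at RT with compound (up to 57.5 uM final), then substrate plus GAPDH/TPI/NAD/arsenate coupling system with diaphorase/resazurin was added; resorufin fluorescence (525/598 nm) was read after 20 min.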
Tb PYK inh: qHTS of Trypanosoma Brucei Inhibitors; TbPYK enzyme, Kinase-Glo Plus ATP luminescence, 45 min; Potency, µM (doses to about 76.8 µM), hits mostly inhibitors; AID 624173, 2012; pyruvate kinase (Trypanosoma brucei), Q57TT1; 0.12% of 410,000 active; also: nearly all actives have a fitted effect of over 50% in size
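TbPYK + substrate in 50 mM TEA pH 7.2, 100 mM KCl, 10 mM MgCl2, 0.05% BSA, 0.01% Tween-20; cpd pinned; ADP 130 uM final; 45 min RT; Kinase-Glo Plus 10 min; luminescence endpoint.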
RE007 growth inh: qHTS Assay for Inhibitors of the HIV-1 protein Vpr. 0.21% of 360,000 active. S. pombe RE007 Vpr strain, BacTiter-Glo ATP luminescence, 24 h. Potency, µM (titrated, usually from 92.2 µM), usual class: inhibitors. AID 651644, 2012; active = well fitted falling curve with a large enough effect; inconclusive = small, poorly fitted or top-dose-only effect; inactive = no such curve, though single readings can be large or run the other way; also: nearly all actives have a fitted effect of over 50% in size
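Fission yeast RE007 carrying one integrated HIV-1 vpr copy, seeded at OD 0.01 in PMG+AL medium with 23 nL pinned compound. Grown 24 h at 30 degrees; viability read by BacTiter-Glo luminescence after 5 min.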
Shiga inhibitor: A qHTS for Small Molecule Inhibitors of Shiga Toxin. Vero cells, Shiga toxin protein synthesis inhibition reporter. inhibition, % at 38.7 µM. 9.2% of 290,000 active; in the data active = inhibition mostly above about 28%, no sharp cut-off; inactive = mostly below about 43%
CHX counter: Cycloheximide Counterscreen for Small Molecule Inhibitors of Shiga Toxin | cell reporter, cycloheximide protein synthesis inhibition counterscreen | max response, % | 12% of 300,000 active; in the data active = max response mostly above about 13%, no sharp cut-off; inactive = mostly below about 14%; also: read at 38.3 µM for the half of the compounds with a filed dose
LmPK inh: qHTS Assay for Inhibitors of Leishmania Mexicana Pyruvate Kinase (LmPK); Q27686; purified LmPK, Kinase-Glo ATP luminescence, 1 h; Potency, µM (doses to about 57.5 µM), hits mostly inhibitors; 0.37% of 290,000 active; AID 1721, 2009
Target sequence (Q27686 whole entry, looked up): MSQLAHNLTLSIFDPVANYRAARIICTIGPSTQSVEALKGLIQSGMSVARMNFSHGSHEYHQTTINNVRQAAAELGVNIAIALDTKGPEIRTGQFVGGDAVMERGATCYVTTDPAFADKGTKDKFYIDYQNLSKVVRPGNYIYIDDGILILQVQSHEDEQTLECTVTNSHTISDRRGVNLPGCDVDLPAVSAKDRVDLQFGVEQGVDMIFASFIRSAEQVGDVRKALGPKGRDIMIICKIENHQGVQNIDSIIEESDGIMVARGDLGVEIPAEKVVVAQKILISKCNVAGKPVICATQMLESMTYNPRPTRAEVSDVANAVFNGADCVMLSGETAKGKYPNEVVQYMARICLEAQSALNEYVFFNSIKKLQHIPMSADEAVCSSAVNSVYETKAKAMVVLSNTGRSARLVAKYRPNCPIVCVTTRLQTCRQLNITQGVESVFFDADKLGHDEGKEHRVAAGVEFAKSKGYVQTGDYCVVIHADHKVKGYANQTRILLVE
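Pyruvate kinase activity monitored as ATP production (luciferase luminescence). Conditions: 0.1 nM enzyme, 0.5 mM PEP, 0.1 mM ADP, 1 h, RT; normalized against uninhibited and no-enzyme wells.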
A number is an active result; – = inactive; ? = inconclusive; · = not tested or not shown; [ ] = remark or other dose. Unless noted, calls follow the shape of the dose curve; as a rule, active = well fitted curve in the direction sought with a large enough effect; inconclusive = small, poorly fitted or top-dose-only effect, or another doubt; inactive = no such curve, though single readings can be large; an effect the other way counts as inactive or inconclusive.

SMILES	Giardia FBPA inh	Tb PYK inh	RE007 growth inh	Shiga inhibitor	CHX counter	LmPK inh
CN(c1ccccc1)c1nc(N)c([N+](=O)[O-])c(N2CCOCC2)n1	–	–	–	–	–	–
N/C(=N\OC(=O)CCC1CCCC1)c1ccccc1	–	–	–	–	20.0	?
Cc1ccc(C(=O)Nc2ccc([N+](=O)[O-])cn2)o1	–	–	?	122	45	–
O=C(Nc1cccc(S(=O)(=O)N2CCCCCC2)c1)c1ccc2ccccc2n1	–	–	–	–	22	–
Nc1ccccc1C(=O)NC1CCCNC1=O (stereo unspecified)	·	–	–	·	·	·
O=C(Nc1cccc(Cl)c1)c1ccccc1NC(=O)C1CCCCC1C(=O)O (stereo unspecified)	–	–	–	–	21	–
COc1ccccc1C(=O)Nc1ccc2c(c1)nc(CCNC(=O)c1ccco1)n2C	–	–	–	–	–	–
COc1ccc2nc(N/C(N)=N/S(C)(=O)=O)nc(C)c2c1	–	–	–	–	–	–
COc1ccc(-n2nc3ccc(NC(=O)COc4ccc(C)c(C)c4)cc3n2)cc1	·	–	·	·	·	·
[O-]C1=N[N+](=C(c2ccccc2)c2ccccc2)C1	·	–	–	·	·	·
O=C1CC=C2C3CC4N(CCC45c4cc(O)c(O)cc4N1C25)CC3=CCBr (stereo unspecified)	·	2.82µM	–	·	·	·
COc1ccc(S(=O)(=O)N(C)C[C@H]2Oc3c(NS(=O)(=O)c4cn(C)cn4)cccc3C(=O)N([C@H](C)CO)C[C@@H]2C)cc1	·	–	–	·	·	·
Cc1ccc(NS(=O)(=O)c2ccc(-c3coc(C)n3)cc2)c(Cl)c1	·	–	–	·	·	·
O=C(COC(=O)/C=C/c1ccc2c(c1)OCO2)Nc1ccccc1	–	–	–	92.6	40.4	–
Cc1cccc(OCC(=O)O/N=C(\N)c2ccccn2)c1	–	–	–	62.5	51.6	–
CCC(C)NC(=O)Nc1ccc(Br)cc1 (stereo unspecified)	–	–	–	79	32	–
COc1ccccc1S(=O)(=O)NCc1ccc(C(=O)NC2CCC(O)CC2)cc1 (stereo unspecified)	·	–	–	·	·	·
O=C(CCc1nc2ccccc2s1)OCc1ccccc1	–	–	–	–	–	–
CCc1ccc(OCC(=O)O/N=C(\N)c2ccccn2)cc1	–	–	–	84.8	54.3	–
CC(C)CNC(C(=O)Nc1ccc([N+](=O)[O-])cc1Br)c1ccccc1 (stereo unspecified)	?	–	–	–	–	–
Cc1ccc(O)c(C2=Nc3ccccc3N=C(c3ccc([N+](=O)[O-])cc3)C2)c1	–	–	–	–	25	–
CC1(C)CC(=O)c2sc(N3CCCCC3)nc2C1	–	–	–	92.0	28.6	–
Nc1nc(Nc2ccccc2F)nc(N2CCCC2)c1[N+](=O)[O-]	–	–	–	106.8	50.9	–
CCC(C)(C)NC(=O)Cc1ccc(Cl)cc1	–	–	–	–	25	–
COc1ccc(/C=C(\CC(=O)O)c2nc3ccccc3s2)cc1O	–	–	–	72	–	–
SMILES	Giardia FBPA inh	Tb PYK inh	RE007 growth inh	Shiga inhibitor	CHX counter	LmPK inh
O=C(NCCOc1ccc(Cl)cc1)c1ccc2c(c1)OCCO2	·	–	–	·	·	·
O=C(Cc1ccc(Cl)cc1)NC1CCCCCC1	–	–	–	–	20	–
Cc1cccc(CSc2ncc(Cl)c(C(=O)Nc3sc4c(c3C#N)CCCC4)n2)c1	·	–	·	·	·	·
COCCN(C(C)=O)c1nnc(-c2ccccn2)s1	–	–	–	–	18	–
CCSc1nnc(NC(=O)c2ccco2)s1	–	–	–	27	23	–
CCCCCNC(=O)c1ccc2c(c1)ncn2-c1cccc(C)c1	·	–	·	·	·	·
Cc1ccc2nc(-c3ccc(NS(=O)(=O)c4ccc(F)c(F)c4)cc3)sc2c1	–	–	?	96	64	–
COc1ccc(-n2nc3ccc(NC(=O)c4ccc(C#N)cc4F)cc3n2)cc1Cl	·	–	·	·	·	·
Cc1cc(-c2ccc(F)cc2)n2ncc(-c3ccccc3)c2n1	·	–	–	·	·	·
Cc1ccc(/C=N/NC(=O)c2ccco2)s1	–	–	–	71.1	53.0	–
CC(=O)c1cccc(NC(=O)COc2ccccc2)c1	–	·	–[3.69 µM]	–	18.2	–
CCOC(=O)C1=CN(C(=O)OC(C)(C)C)C(CN2C(=O)COCC2=O)C1 (stereo unspecified)	–	·	·	–	–	·
Cc1ccc(Cn2c(=O)n(Cc3ccccc3)c(=O)c3c(C)c(C)sc32)cc1	·	–	·	·	·	·
CCOC(=O)c1cc(-c2ccc(C)cc2)n(CCCC(=O)Nc2cc(C)ccc2C)c1	·	–[15.4 µM]	·	·	·	·
CN(C)S(=O)(=O)N1CCC(N2CCN(Cc3ccc(F)cc3)C(=O)C2=O)CC1	·	–	·	·	·	·
C/C(=N\NC(=O)c1c(Cl)cnn1C)c1cccc(NC(=O)COc2ccccc2)c1	–	–	–	–	16.4	–
COC(=O)Cc1[nH]n(-c2nc3ccccc3s2)c(=O)c1C(C)=Nc1ccc(C)cc1	–	–	?	93	35	–
Oc1c(Br)cc(Br)cc1C=Nc1ccc2c(c1)OCCO2	–	–	–	50	32	–
O=C(NC(=S)NC1C2CC3CC(C2)CC1C3)c1ccccc1 (stereo unspecified)	·	–	–	49	18	–
Cc1ccc(/C=N/NC(=O)c2ccc(C(=O)N/N=C/c3ccc(C)s3)o2)s1	–	–	–	–	–	–
Cc1ccc(O)c(C2=Nc3ccccc3N=C(c3cccc([N+](=O)[O-])c3)C2)c1	–	–	–	67	38	–
CCC(=O)N1CCCC(C(=O)Nc2ccc3cn[nH]c3c2)CC1 (stereo unspecified)	·	–	–	·	·	·
O=C1C=CC(=Nc2ccc3c(c2)C(=O)c2ccccc2-3)O1	·	–	?	·	·	·
C/C(=N\NC(=O)c1ccccc1F)c1ccc2c(c1)Nc1ccccc1S2	–	–	–	65	34	–
O=C(N/N=C/c1cccc(Cl)c1)C(c1ccncc1)N1CCOCC1 (stereo unspecified)	–	–	–	–	–	–
Cc1ccc(COc2coc(CO)cc2=O)cc1	–	–	–	–	37.9	–
O=c1c(C=NCc2cccnc2)c(C(F)(F)F)[nH]n1-c1nc2ccccc2s1	–	–	?	–	–	–
O=C(/C=C/c1ccnc2ccccc12)c1cccs1	–	?	?	72.9	37.6	?
